Most compounds without a hit are left out; they make up all but 8.1% or so of the library.
Epigenetic derep – epigenetic control regulation, reporter derepression | 280,000 compounds, 0.2% hits | AID 1865 | Potency, µM (titrated, usually from 53.9 µM), inactives show top-dose GFP activation, hits mostly activators | murine LDR cells, GFP reporter derepression, 30 h; also: % of control where 0% means no effect; nearly all actives have a fitted effect of over 60% in size
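Reporter derepression read as number of fluorescent GFP-positive objects, 20-120 um in size, counted by laser-scanning cytometer. Mouse LDR line with an epigenetically silenced CMV-GFP locus; compound incubation 30 h, 37 C.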
RORg inh – ROR gamma (mouse) transcription inhibition | P51450 | 310,000 compounds, 5.4% hits | Drosophila S2 Gal4-RORgamma UAS-luciferase reporter, 20 h | AID 2551 | Potency, µM (titrated, usually from 53.6 µM), inactives show top-dose activity change, negative = inhibition, most hits filed as inhibitors; also: % is scaled to controls: 0 for no effect and ±100 for the full control effect; nearly all actives have a fitted effect of over 60% in size
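Drosophila Schneider cells stably carrying a metallothionein-driven Gal4 DBD–ROR gamma fusion and a UAS-Photinus luciferase reporter were exposed to compound for 1 hr, then induced with copper sulfate (700 uM final) for 20 hr at ambient temperature before luminescence reading.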
PINK1 modulator – changes PINK1 expression. AID 624263. 410,000 compounds, 0.2% hits. PINK1 immunofluorescence, high-content cytometry, 24 h. Potency, µM (highest dose often 76.6 µM), without a hit: at the top dose activation (PINK1 increase), usual class: activators; active = well fitted activation curve with a large enough effect; inconclusive = small, poorly fitted or top-dose-only effect; cell line not stated here; also: % of control where 0% means no effect; nearly all actives have a fitted effect of over 65% in size
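Stable cell line treated 24 h with compounds at 5 concentrations (CCCP controls), then fixed and immunostained for PINK1 plus nuclear and cell stains; PINK1 immunofluorescence quantified by laser-scanning microplate cytometry.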
Sfp inh – Sfp phosphopantetheinyl transferase inhibition; Q9F4F7; Biochemical Sfp PPTase activity, qHTS; Potency, µM, without a hit: largest response in the series, negative = inhibition, actives largely listed as inhibitors; 310,000 compounds, 3.5% hits;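 also: the enzyme is Sfp with the accession as filed and its product quenches rhodamine fluorescence; 0% = enzyme reaction without inhibitor and -100% = no enzyme wells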
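Sfp 15 nM + cpd, 15 min RT; start w/ rhodamine-CoA 5 uM, BHQ-2-YbbR 12.5 uM (final); 50 mM Hepes pH 7.6, 10 mM MgCl2, 0.01% NP-40, 0.01% BSA; read 525/598 nm at 0 and 30 min.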
ClpP mod – qHTS Assay for Activators of ClpP | ATP-dependent Clp protease proteolytic subunit (Bacillus subtilis (strain 168)), P80244 | purified B. subtilis ClpP, FRET peptide cleavage, 20 min | Potency, µM (highest dose often 57.5 µM), inactives show at the top dose activity change, negative = active | 340,000 compounds, 1.9% hits | AID 651965, 2013; active = well fitted falling curve with a large enough effect; inconclusive = small, poorly fitted or top-dose-only effect; inactive = no such curve, though single readings can be large or run the other way; also: the source files actives as falling curves though it sought activators and does not explain the sign; nearly all actives have a fitted effect of over 65% in size
Target sequence (P80244 whole entry, looked up): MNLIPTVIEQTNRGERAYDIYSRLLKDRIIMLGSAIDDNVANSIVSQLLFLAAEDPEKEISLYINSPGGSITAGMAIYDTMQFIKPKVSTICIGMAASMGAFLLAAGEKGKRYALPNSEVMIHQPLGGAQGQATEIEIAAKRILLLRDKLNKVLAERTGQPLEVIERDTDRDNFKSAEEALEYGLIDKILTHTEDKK
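FRET quenching reversal measured ClpP activation: 10 microg/mL B. subtilis ClpP at pH 8 with the FRET-FV decapeptide, read at 430 nm after 320 nm excitation. The 20-min minus 0-min signal was scaled between DMSO/no-enzyme wells and ADEP (5.8 microM final).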
Gal4-VP16 FLuc – inhibits Gal4-VP16 luciferase reporter, ROR gamma counter-screen. 310,000 compounds, 3.5% hits. Drosophila S2 Gal4-VP16 UAS-luciferase, luminescence, 20 h. Potency, µM (top dose mostly 53.6 µM), without a hit: top-dose activity, negative = inhibition, actives largely listed as inhibitors. AID 2546;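 also: Gal4-VP16 expression switched on by copper sulfate through the metallothionein promoter; % is scaled to controls: 0 for no effect and ±100 for the full control effect; nearly all actives have a fitted effect of over 50% in size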
Active calls of the source: *; ? = inconclusive; nt = not tested or not shown; [ ] = remark or other dose. Unless noted, calls follow the shape of the dose curve; as a rule, active = well fitted curve in the direction sought with a large enough effect; inconclusive = small, poorly fitted or top-dose-only effect, or another doubt; inactive = no such curve, though single readings can be large; an effect the other way counts as inactive or inconclusive. Potency is read from the fitted curve at half-maximal effect.

SMILES	Epigenetic derep	RORg inh	PINK1 modulator	Sfp inh	ClpP mod	Gal4-VP16 FLuc
COC(=O)c1c(C)oc2ccc(N(C(=O)c3ccncc3)S(=O)(=O)c3ccc4ccccc4c3)cc12	3.1%	?	1.9%	13.7%	1.3%	3.55µM*
O=C(COc1ccc(Cl)cc1)OCc1cc(=O)n2nc(-c3cccs3)sc2n1	0.0%	nt	-0.9%	nt	?	nt
COCCCNc1ncnc2sc(C(=O)N3CCCCC3)c(C)c12	nt	nt	-0.8%	nt	nt	nt
Cc1csc(NC(=S)NC(=O)c2ccccc2)n1	nt	2µM*	0.3%	3.1%	nt	3.16µM*
Cc1ccc(C)c(SCC(=O)Nc2nnc(-c3ccccc3)o2)c1	1.8%	2µM*	-0.1%	-2.2%	-0.1%	5.01µM*
Cc1ccc(-c2nnc(Nc3ccc(OCC(N)=O)cc3)c3ccccc23)cc1S(=O)(=O)N(C)C	-1.6%	nt	2.1%	nt	0.9%	nt
COc1ccc(Nc2nc(C)c3ccccc3n2)cc1	0.0%	?	-0.8%	-3.4%	-2.4%	-27.3%
COc1ccc(OC)c(-c2cc(Cl)c3c(c2)CC(CNC(=O)[C@@H]2CCCN2C(C)=O)O3)c1 (stereo partly drawn)	nt	nt	0.1%	nt	nt	nt
CC(C)C[C@H](NC(=O)c1nc[nH]c1C(=O)NCc1ccc(CNC(=O)OC(C)(C)C)cc1)C(=O)OC(C)(C)C	nt	12.6µM*	1.4%	26.0%	2.6%	?
Cn1cnc(S(=O)(=O)N2CCCC(C(=O)NCc3ccccc3Cl)C2)c1 (stereo not drawn)	-1.4%	nt	-0.6%	nt	1.8%	nt
CCCc1sc(N/N=C/c2ccccn2)nc1-c1ccc(Br)cc1	8.0%	1.58µM*	?	1.4%	-1.8%	1.41µM*
CCC1CCCCN1C(=O)COC(=O)c1n[nH]c2ccccc12 (stereo not drawn)	-0.4%	1.5%	-2.3%	-1.7%	?	1.6%
Cc1ccc(C(=O)O/N=C/c2c(N3CCOCC3)n(C)c3ccccc23)cc1	1.8%	1.12µM*	0.0%[38.3 µM]	-7.4%	?	3.55µM*
COc1ccc(OCc2ccc(-c3nc(C#N)c(NCc4ccccc4)o3)o2)cc1	1.1%	nt	-0.4%	nt	11.2µM*	nt
C=CCNc1ncnc2ccccc12	0.2%	30.2%	25.0%[38.3 µM]	4.3%	-5.0%	-4.9%
C=CCn1c(SCC(=O)O)nnc1-c1ccc(C(C)(C)C)cc1	-0.2%	14.1µM*	3.2%	6.2%	-4.9%	?
CCOC(=O)c1cnn(-c2nc(-c3ccc(C)cc3)cs2)c1C(F)(F)F	-1.7%	-18.6%	11.6%	?	31.6µM*	-21.5%
c1ncc(-c2ccoc2)c(NC2CC2)n1	nt	24.3%	-0.2%	79.4µM*	nt	-6.5%
COc1ccc(Cc2nc(=S)[nH][nH]2)cc1Br	2.1%	7.94µM*	-1.3%	35.5µM*	nt	?
CCOc1ccc(CCNC(=O)c2[nH]c3cc(OC)ccc3c2Sc2ccccc2)cc1OCC	-1.9%	nt	6.0%	nt	22.4µM*	nt
Cn1c(N2CCOCC2)c(/C=N/OC(=O)c2ccc(F)cc2)c2ccccc21	-1.2%	0.631µM*	1.3%[38.3 µM]	1.5%	-13.3%	2.24µM*
Cc1ccc(CNC(=O)NC2COc3ccccc3C2)cc1 (stereo not drawn)	-1.0%	nt	1.2%	nt	0.0%	nt
